Assay outcomes: PubChem, several laboratories
Sampled rows, rich in hits. Any-hit rate of the full collection: about 1.1%.
MMP13 inh = inhibitors of human MMP13 | inhibition, % at 4 µM | 65,000 compounds, 0.07% hits | MMP-13 fTHP FRET cleavage, Mca fluorescence | P45452 | AID 570;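 active = inhibition above the mean of compound-free control plate wells plus 3 SD, cut at about 14% in these data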;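 also: 0% = DMSO wells and 100% = wells with reference MMP-13 inhibitor after basal subtraction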
Mac1 fbg enh = CD11b/CD18-fibrinogen binding enhancement; K562 CD11b/CD18 adhesion to fibrinogen, ATPlite luminescence; P05107+P11215; activation, % at 10 µM; 93,000 compounds, 0.07% hits; AID 1499;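 active = 10 µM primary screen giving 50% or more activity, confirmed by 40% or more on retest at that dose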
Target sequence (P05107 whole entry, looked up, other chains not shown): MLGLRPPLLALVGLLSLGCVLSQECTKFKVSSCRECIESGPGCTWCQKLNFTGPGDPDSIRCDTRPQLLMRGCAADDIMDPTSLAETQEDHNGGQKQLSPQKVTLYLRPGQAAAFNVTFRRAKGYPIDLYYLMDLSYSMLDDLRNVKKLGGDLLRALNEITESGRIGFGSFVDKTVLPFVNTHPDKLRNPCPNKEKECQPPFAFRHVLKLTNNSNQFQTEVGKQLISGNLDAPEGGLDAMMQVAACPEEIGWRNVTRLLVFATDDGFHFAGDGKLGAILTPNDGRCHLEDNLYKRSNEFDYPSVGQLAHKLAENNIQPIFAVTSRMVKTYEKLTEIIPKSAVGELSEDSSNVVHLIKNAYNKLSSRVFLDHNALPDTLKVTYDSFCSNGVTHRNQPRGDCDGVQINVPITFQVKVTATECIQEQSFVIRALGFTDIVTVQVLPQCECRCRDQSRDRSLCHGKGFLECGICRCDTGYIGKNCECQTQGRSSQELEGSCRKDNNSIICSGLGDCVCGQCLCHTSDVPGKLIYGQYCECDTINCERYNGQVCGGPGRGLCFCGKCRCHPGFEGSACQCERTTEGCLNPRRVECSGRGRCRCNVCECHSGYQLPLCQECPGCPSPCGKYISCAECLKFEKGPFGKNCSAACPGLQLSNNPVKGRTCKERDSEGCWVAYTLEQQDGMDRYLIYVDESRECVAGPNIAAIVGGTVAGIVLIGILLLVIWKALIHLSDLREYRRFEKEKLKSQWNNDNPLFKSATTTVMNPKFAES
Mac1 fbg inh = blocks human CD11b/CD18 adhesion to fibrinogen; inhibition, % at 10 µM; 93,000 compounds, 0.54% hits; K562 CD11b/CD18 adhesion to fibrinogen, ATPlite luminescence; Mn2+ added to activate the integrin; P05107+P11215;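 active = primary inhibition of 50% or more at 10 µM, then 40% or more on retest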
FAK inh = blocks human focal adhesion kinase activity. Q05397. inhibition, %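 (tested at 7 µM)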. AID 727. biochemical FAK kinase activity assay. 97,000 compounds, 0.84% hits;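 also: 0% = DMSO and 100% = reference compound high control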
FAK inh conf = FAK (human) inhibition confirmed. shares compounds with FAK inh. FAK kinase biochemical inhibition assay. inhibition, % at 7 µM. 750 compounds, 28% hits
An asterisk follows results filed as active. Rule as the data show it, unless noted: active = inhibition above about 19%; inactive = the rest.

What do the screens show for `Cc1ccc(-n2nc3ccc(NC(=O)c4ccc5c(c4)OCO5)cc3n2)cc1`?
Mac1 fbg enh: 139.2*; Mac1 fbg inh: -5.2; FAK inh: 25.4*; FAK inh conf: 15.2

How did O=Cc1ccc2noc(-c3ccc(F)cc3)c2c1 do in these assays?
Mac1 fbg enh: -3.8; Mac1 fbg inh: 12.4; FAK inh: 33.6*; FAK inh conf: 32.8*

What do the screens show for `CN1CCC(N(C)C(=O)c2ccccc2Nc2ccc(SC(F)F)cc2)CC1`?
MMP13 inh: -3.9; Mac1 fbg enh: -0.1; Mac1 fbg inh: 1.1; FAK inh: -5.1

Results for O=C(c1ccc(NS(=O)(=O)c2cccs2)cc1)N1CCCCC1 ?
MMP13 inh: 2.4; FAK inh: 25.4*; FAK inh conf: 11.9

Results for CCc1cc(C(=O)Cc2nc3ccccc3[nH]2)c(O)cc1O ?
MMP13 inh: -21.2; Mac1 fbg enh: -1.7; Mac1 fbg inh: 0.7; FAK inh: -0.8

Results for CN1C(=O)/C(=C2/C=CC=CN2C)OC1=S ?
MMP13 inh: -6.3; Mac1 fbg enh: -4.6; Mac1 fbg inh: 1.5; FAK inh: 2.1

Results for CCN1CCN(c2nc3ccccc3nc2C(C#N)S(=O)(=O)c2ccc(C)c(C)c2)CC1 (stereo not drawn) ?
Mac1 fbg enh: -4.4; Mac1 fbg inh: 3.2; FAK inh: 2.1

Results for Cc1cccc(C(=O)Oc2ccccc2/C=N/Nc2ccc([N+](=O)[O-])cc2)c1 ?
Mac1 fbg enh: 44.8; Mac1 fbg inh: -17.9

How did CCOC(=O)C(C(=O)N(C)C)c1ncc(C(F)(F)F)cc1Cl (stereo not drawn) do in these assays?
FAK inh: 78.5*; FAK inh conf: -2.5

How did O=C1Cc2ccccc2C(=O)N1Cc1ccccc1 do in these assays?
Mac1 fbg enh: -2.5; Mac1 fbg inh: -36.6; FAK inh: 53.8*; FAK inh conf: 28.2*

Results for CCCC1(CCC)NC(=O)N(CC(=O)c2cc(C)n(-c3ccc4c(c3)OCO4)c2C)C1=O ?
Mac1 fbg enh: 6.9; Mac1 fbg inh: 8.9

What do the screens show for `COc1ccc(N2Cc3cccc(C(=O)N4CCN(C(=O)c5ccco5)CC4)c3C2=O)cc1`?
MMP13 inh: -1.4; Mac1 fbg enh: 23.8; Mac1 fbg inh: -10.1; FAK inh: 49.3*; FAK inh conf: 1.9

Results for C=CCN(C(=O)CNS(=O)(=O)c1ccccc1)C(C(=O)NCCOC)c1ccncc1 (stereo not drawn) ?
MMP13 inh: -7.5; Mac1 fbg enh: -0.4; Mac1 fbg inh: -5.5; FAK inh: -3.5

How did O=C(N/N=C/c1ccc2ccccc2c1)c1ccc(COc2ccc3c(c2)CCC3)o1 do in these assays?
FAK inh: 33.5*; FAK inh conf: 24.0*

Results for CCOc1ccc(CCNC(=O)Cn2c(=O)oc3ccccc32)cc1OCC ?
Mac1 fbg enh: -2.0; Mac1 fbg inh: -1.7; FAK inh: 0.6

How did COc1ccc2oc(=O)c(-c3nnc(NCc4ccco4)s3)cc2c1 do in these assays?
MMP13 inh: -12.1; Mac1 fbg enh: 73.1; Mac1 fbg inh: -5.7; FAK inh: 20.8*; FAK inh conf: 4.9

How did O=C(CSc1nnc(-c2ccc(S(=O)(=O)N3CCCC3)cc2)o1)NCc1ccco1 do in these assays?
MMP13 inh: 5.7; Mac1 fbg enh: -2.9; Mac1 fbg inh: -9.3; FAK inh: 5.4

Results for CCOc1cc(S(=O)(=O)n2nc(C)cc2C)ccc1F ?
MMP13 inh: -3.0; FAK inh: -0.6

How did COc1ccc(COc2ccsc2C(=O)Nc2ccc(Cl)c(Cl)c2)cc1 do in these assays?
FAK inh: 25.5*; FAK inh conf: 6.5

Results for CCCc1nc2n[nH]c(N)c2c2c1CCCC2 ?
MMP13 inh: 1.9; Mac1 fbg enh: 4.9; Mac1 fbg inh: 2.2; FAK inh: 21.4*; FAK inh conf: 9.7

What do the screens show for `CCOC(=O)C(C(=O)NCc1ccc(F)cc1)c1ncc(C(F)(F)F)cc1Cl` (stereo not drawn)?
Mac1 fbg enh: 1.1; Mac1 fbg inh: -21.8; FAK inh: 0.7

Results for CCN(CC)c1nc(C)nc2c1cnn2CCc1ccccc1 ?
Mac1 fbg enh: -6.0; Mac1 fbg inh: 6.8; FAK inh: 4.9

How did CC(=O)c1sc2nc(C)cc(C)c2c1N do in these assays?
Mac1 fbg enh: 1.0; Mac1 fbg inh: -6.4; FAK inh: 20.3*; FAK inh conf: 4.7

What do the screens show for `c1cc2ccc3ccc(CN4CCOCC4)c4ccc(c1)c2c34`?
FAK inh: 40.8*; FAK inh conf: 40.6*

Results for O=C1C(c2ccncc2)=C(O)c2ccccc21 ?
MMP13 inh: 7.5; Mac1 fbg enh: 1.1; Mac1 fbg inh: 17.8; FAK inh: 14.9

How did O=c1oc2c3c4c(cc2cc1-c1nc2ccccc2[nH]1)CCCN4CCC3 do in these assays?
MMP13 inh: -50.1

Results for NC(=O)c1sc2nc3c(c(-c4ccco4)c2c1N)CCC3 ?
MMP13 inh: -2.1; Mac1 fbg enh: 2.9; Mac1 fbg inh: 10.2; FAK inh: 34.2*; FAK inh conf: 20.4*

Results for COc1ccc(-c2coc3cc4oc(=O)cc(C)c4cc23)cc1F ?
Mac1 fbg enh: 0.8; Mac1 fbg inh: 24.7; FAK inh: 35.8*; FAK inh conf: 22.6*

What do the screens show for `CCS(=O)(=O)N1CCC(NC(=O)C2CCCCC2)CC1`?
MMP13 inh: 2.4; Mac1 fbg enh: -1.8; Mac1 fbg inh: 14.9; FAK inh: 2.9

Results for O=C(NCc1ccc2c(c1)OCO2)c1ccc(CN2CCOCC2)cc1 ?
MMP13 inh: 1.6; Mac1 fbg enh: -1.8; Mac1 fbg inh: -1.2; FAK inh: 0.0

What do the screens show for `CCOCCOC(=O)C1=C(C)NC2=C(C(=O)CC(c3cccs3)C2)C1c1ccsc1` (stereo not drawn)?
MMP13 inh: -19.3; Mac1 fbg enh: 0.1; Mac1 fbg inh: 2.0; FAK inh: 22.1*; FAK inh conf: 21.1*

How did Cc1ccccc1NS(=O)(=O)c1ccc(OCC(=O)N2CCCCC2)cc1 do in these assays?
Mac1 fbg enh: 2.6; Mac1 fbg inh: -4.9; FAK inh: -1.1

What do the screens show for `CC(=O)c1ccc(NCC(=O)N2CCN(c3ccccc3)CC2)cc1`?
Mac1 fbg enh: 40.8; Mac1 fbg inh: -23.3; FAK inh: 19.8*; FAK inh conf: 19.2*

What do the screens show for `COc1cccc(C(=O)NC2CC3CCCC(C2)N3CC(=O)Nc2ccccc2)c1` (stereo not drawn)?
MMP13 inh: -0.4; FAK inh: 22.4*; FAK inh conf: 7.4

Results for O=C(Nc1ccc(N2CCCC2)cc1)C(c1ccccc1)c1ccccc1 ?
Mac1 fbg enh: 84.6; Mac1 fbg inh: -47.8; FAK inh: 45.8*; FAK inh conf: 29.3*

What do the screens show for `Cc1ccccc1OCCCC(=O)Nc1ccccc1C(F)(F)F`?
FAK inh: 0.4

How did Cc1nnc(Sc2nc3c(c(=O)[nH]c(=O)n3C)n2Cc2ccccc2Cl)s1 do in these assays?
MMP13 inh: -0.6

What do the screens show for `O=C1c2ccccc2C(=O)C1c1ccncc1`?
MMP13 inh: -1.6; Mac1 fbg enh: -4.8; Mac1 fbg inh: 22.7; FAK inh: 25.1*; FAK inh conf: 7.4

How did O=C(Cn1cc2c(n1)CCCCC2)NCc1ccccn1 do in these assays?
MMP13 inh: -4.6; Mac1 fbg enh: 0.7; Mac1 fbg inh: -4.5

Results for O=S(=O)(Nc1ccc(N2CCCCC2)cc1)c1cccs1 ?
MMP13 inh: -0.9; Mac1 fbg enh: 2.3; Mac1 fbg inh: 64.3; FAK inh: 9.5
